Measured values taken from PubChem BioAssay (Tox21).
Several values for one entry are separate records, joined by “and”; a condition that tells them apart may be missing. Equal entries are not always repeated. Records with an inconclusive call do not appear. Some compounds were tested as several samples or in several runs, with calls that do not always agree. Activity calls are given as the source filed them. Unless noted, calls come from the whole dose curve; as a rule, active = well fitted curve in the direction sought with a large enough effect in the repeat runs; inconclusive = weak or mixed curves; inactive = no such curve, though single readings can be large; an effect the other way counts as inactive or inconclusive.

Experiments:
[1] = molecular target: Progesterone receptor (Homo sapiens) (UniProt P06401); assay: qHTS assay to identify small molecule agonists of the progesterone receptor (PR) signaling pathway (AID 1346784; calls by dose curve; note: nearly all actives have a fitted effect of over 30% in size)
Procedure, shortened: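 The screen uses PR-UAS-bla HEK 293T cells in charcoal-stripped serum (2%). Compounds are applied for 16 hr at 37C after a 6 hr pre-incubation, and reporter activity is detected with a FRET beta-lactamase substrate after 2 hr at room temperature.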

[2] = qHTS assay to identify small molecule antagonists of the progesterone receptor (PR) signaling pathway - cell viability counter screen (AID 1346798); note: nearly all actives have a fitted effect of over 50% in size; note: potency is the fitted concentration of half-maximal effect
Procedure, shortened: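 Viability was determined by ATP-based luminescence (CellTiter-Glo) in PR-UAS-bla HEK293T cells cultured in 2% charcoal-stripped serum and incubated 16 hr with compounds under R5020 stimulation.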

[3] = qHTS assay to identify small molecule antagonists of the TGF-beta/Smad signaling pathway - cell viability counter screen (AID 1346824); note: nearly all actives have a fitted effect of over 50% in size
Procedure, shortened: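 Cytotoxicity counter-screen run in the same wells as the beta-lactamase Smad reporter read: CellTiter-Glo luminescence after 30 min at room temperature. HEK 293T SBE-bla cells had 5 hr compound exposure at 37 C with TGF-beta1 (0.25 ng/mL stock).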

[4] = qHTS assay to identify small molecule agonists of the TGF-beta/Smad signaling pathway - cell viability counter screen (AID 1346829); note: top concentration of the series differs between compounds; nearly all actives have a fitted effect of over 45% in size
Procedure, shortened: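 HEK 293T SBE-bla line, 5 hr compound exposure at 37 C, multiplexed CellTiter-Glo viability read by luminescence.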

[5] = qHTS assay to identify small molecule agonists of the TGF-beta/Smad signaling pathway (AID 1346859; active = well fitted activation curve with a large enough effect in the signal ratio in the repeat runs, not every such curve was filed as active; the % refers to the signal ratio; note: series mostly up to about 77 µM)
Procedure, shortened: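 Dual-wavelength fluorescence (460/530 nm emission) quantified beta-lactamase expression under the Smad binding element in HEK 293T cells following 5 hr compound treatment at 37 C.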

[6] = molecular target: Thyrotropin-releasing hormone receptor (Homo sapiens) (UniProt P34981); assay: qHTS assay to identify small molecule antagonists of the thyrotropin-releasing hormone receptor (TRHR) signaling pathway (AID 1346877; active = well fitted inhibition curve with a large enough effect in the repeat runs, not every such curve was filed as active; note: series mostly up to about 51 µM)
Procedure, shortened: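 Antagonist mode: after a 5 min room-temperature compound exposure, cells were stimulated with 1 nM (final) TRH. Dye-loaded TRHR-HEK293 cells were used, and calcium-dependent fluorescence was followed for 3 min, with 15-point titrations run in triplicate.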

[7] = molecular target: Thyrotropin-releasing hormone receptor (Homo sapiens) (UniProt P34981); assay: qHTS assay to identify small molecule agonists of the thyrotropin-releasing hormone receptor (TRHR) signaling pathway (AID 1346891; calls by dose curve;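 note: HEK293 cells expressing TRHR with calcium dye readout; series mostly up to about 58 µM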)
Procedure, shortened: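 Kinetic fluorescence (3 min, 1 s intervals) reported intracellular calcium after compound transfer onto TRHR-Hek293 cells pre-loaded with dye for 2 h at 37 °C.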

[8] = Caspase-3/7 induction in HepG2 cells by small molecules, qHTS assay (AID 1346978); note: nearly all actives have a fitted effect of over 15% in size
Procedure, shortened: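 Caspase-3/7 induction was measured by Caspase-Glo 3/7 luminescence (30 min, room temperature) after a 17 hr compound exposure of wild-type HepG2 cells seeded at 2,000 per well and pre-incubated 5 hr.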

[9] = Caspase-3/7 induction in CHO-K1 cells by small molecules, qHTS cell viability counter screen (AID 1346979); note: nearly all actives have a fitted effect of over 35% in size; note: potency is the fitted concentration of half-maximal effect
Procedure, shortened: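 Seeding: 1,500 CHO-K1 cells/well. Rest: 5hr, 37C. Treatment: compounds in DMSO, 16hr. Read: CellTiter-Fluor, 1hr, fluorescence.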

[10] = Caspase-3/7 induction in CHO-K1 cells by small molecules, qHTS assay (AID 1346980); note: nearly all actives have a fitted effect of over 15% in size; note: potency is the fitted concentration of half-maximal effect
Procedure, shortened: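 Luminescent Caspase-Glo 3/7 read (30min, room temperature) quantified apoptosis induction. Cells were wild-type CHO-K1, treated with compound for 17hr at 37 C and 5% CO2.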

[11] = Caspase-3/7 induction in HepG2 cells by small molecules, qHTS cell viability counter screen (AID 1346981); note: nearly all actives have a fitted effect of over 30% in size; note: potency is the fitted concentration of half-maximal effect
Procedure, shortened: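 CellTiter-Fluor fluorescence measured viability in the same wells used for Caspase-Glo 3/7. HepG2 (wild type) at 2,000 cells/well were pre-incubated 5 hr, dosed, and given reagent at 16 hr, with 1 hr further at 37C.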

[12] = molecular target: Nuclear receptor subfamily 1 group I member 2 (Homo sapiens) (UniProt O75469); assay: Human pregnane X receptor (PXR) small molecule agonists, qHTS assay (AID 1346982); note: nearly all actives have a fitted effect of over 35% in size; note: potency is the fitted concentration of half-maximal effect
Procedure, shortened: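 Agonist mode: luminescence from ONE-Glo after 24 h compound exposure at 37C in HepG2 cells carrying hPXR-responsive CYP3A4 luciferase, plated in charcoal-stripped serum medium 5 h beforehand.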

[13] = molecular target: Acetylcholinesterase (Homo sapiens) (UniProt P22303); assay: Acetylcholinesterase (AChE) small molecule antagonists: colormetric cell-based qHTS assay (AID 1347395; calls by dose curve; note: nearly all actives have a fitted effect of over 30% in size; note: potency is the fitted concentration of half-maximal effect)
Procedure, shortened: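 Quantitative HTS in attached SH-SY5Y cells: 30 min compound exposure, then 90 min with acetylthiocholine and DTNB at 37 C; colour from thiocholine reports AChE activity.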

[14] = Human pregnane X receptor (PXR) small molecule agonists, qHTS cell viability counter screen (AID 1346977); note: nearly all actives have a fitted effect of over 50% in size; note: potency is the fitted concentration of half-maximal effect
Procedure, shortened: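 HepG2 cells stably carrying the PXR-Luc reporter are cultured with 5% charcoal-stripped FBS and treated with compounds for 24hr. CellTiter-Fluor is added at 23hr and fluorescence is read after 1hr.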

[15] = qHTS assay to identify small molecule agonists of the progesterone receptor (PR) signaling pathway - cell viability counter screen (AID 1346799; calls by dose curve; note: nearly all actives have a fitted effect of over 45% in size; note: potency is the fitted concentration of half-maximal effect)
Procedure, shortened: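 Viability was scored by ATP luminescence (CellTiter-Glo, 30 min, room temperature) in the same wells used for the reporter readout, after 16 hr compound exposure of PR-UAS-bla HEK293T cells.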

[16] = molecular target: Nuclear receptor subfamily 1 group I member 2 (Rattus norvegicus) (UniProt Q9R1A7); assay: Rat pregnane X receptor (rPXR) activation by small molecules, qHTS assay (AID 1346983); conditions: rPXR luciferase reporter cells, One-Glo luminescence, 24 h; max activation: stronger effect = higher value; note: nearly all actives have a fitted effect of over 20% in size
Procedure, shortened: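 Luminescent readout (One-Glo luciferase, 30 min room temperature) followed 24 hr compound treatment at 37 C of rPXR cells plated 2,000 per well and preincubated 5hr; qHTS format with compounds delivered in DMSO.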

[17] = molecular target: Nuclear receptor subfamily 1 group I member 2 (Homo sapiens) (UniProt O75469); assay: CYP3A4 induction through human pregnane X receptor (PXR) by small molecules, qHTS assay (AID 1346984); note: nearly all actives have a fitted effect of over 40% in size; note: potency is the fitted concentration of half-maximal effect
Procedure, shortened: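 Read-out is luminescence after One-Glo addition, following a 3 hr, 37C incubation with Luciferin-IPA CYP3A4 substrate (3uM final). Before that, compounds were on DPX-2 cells (HepG2 co-transfected with PXR element plus CYP3A4-promoter luciferase) for 24 hr at 37C.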

[18] = molecular target: Nuclear receptor subfamily 1 group I member 2 (Homo sapiens) (UniProt O75469); assay: Human pregnane X receptor (PXR) activation by small molecules, qHTS assay (AID 1346985); note: nearly all actives have a fitted effect of over 40% in size; note: potency is the fitted concentration of half-maximal effect
Procedure, shortened: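 DPX-2 cells (HepG2 co-transfected with a PXR response element and a CYP3A4-promoter luciferase construct) were seeded at 2,000 per well, rested 5 hr at 37C, then exposed to DMSO-dissolved compounds for 24 hr. Activation was read as luciferase luminescence.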

[19] = molecular target: Progesterone receptor (Homo sapiens) (UniProt P06401); assay: qHTS assay to identify small molecule antagonists of the progesterone receptor (PR) signaling pathway (AID 1346795; active = well fitted inhibition curve with a large enough effect in the signal ratio in the repeat runs, not every such curve was filed as active; the % refers to the signal ratio; note: potency is the fitted concentration of half-maximal effect)
Procedure, shortened: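 After 6 hr plating at 37C in 2% stripped-serum medium, PR-UAS-bla HEK293T cells got compounds, then 1 nM R5020. Sixteen hours later, LiveBLAzer substrate was applied for 2 hr at room temperature and fluorescence was recorded.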

[20] = qHTS assay to identify small molecule agonists of the estrogen receptor alpha (ER-alpha) signaling pathway in the presence of an antagonist - cell viability counter screen (AID 1259386); note: series mostly up to about 92 µM; nearly all actives have a fitted effect of over 30% in size
Procedure, shortened: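 Compounds tested at 15 concentrations for 22 h at 37C alongside 10.0nM (final) ICI-182,780 antagonist, in VM7Luc4E2 cells grown in phenol red-free, charcoal-stripped medium. Viability read by CellTiter-Fluor fluorescence after 1 h reagent incubation.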
% is set by controls: 0 for no effect and ±100 for the full control effect.

Nuclear receptor subfamily 1 group I member 2 (Homo sapiens), sequence (O75469 whole entry, looked up): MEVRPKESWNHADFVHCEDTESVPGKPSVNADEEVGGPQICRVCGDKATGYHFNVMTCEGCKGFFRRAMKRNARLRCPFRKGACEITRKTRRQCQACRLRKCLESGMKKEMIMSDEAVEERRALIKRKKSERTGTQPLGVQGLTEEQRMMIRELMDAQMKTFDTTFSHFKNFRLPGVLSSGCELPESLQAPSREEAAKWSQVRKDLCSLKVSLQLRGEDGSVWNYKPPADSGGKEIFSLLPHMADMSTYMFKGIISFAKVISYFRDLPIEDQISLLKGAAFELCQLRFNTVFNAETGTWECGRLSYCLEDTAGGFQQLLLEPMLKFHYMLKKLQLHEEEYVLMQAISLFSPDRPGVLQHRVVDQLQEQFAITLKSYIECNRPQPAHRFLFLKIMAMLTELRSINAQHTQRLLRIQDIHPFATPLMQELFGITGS
Progesterone receptor (Homo sapiens), sequence (P06401 whole entry, looked up): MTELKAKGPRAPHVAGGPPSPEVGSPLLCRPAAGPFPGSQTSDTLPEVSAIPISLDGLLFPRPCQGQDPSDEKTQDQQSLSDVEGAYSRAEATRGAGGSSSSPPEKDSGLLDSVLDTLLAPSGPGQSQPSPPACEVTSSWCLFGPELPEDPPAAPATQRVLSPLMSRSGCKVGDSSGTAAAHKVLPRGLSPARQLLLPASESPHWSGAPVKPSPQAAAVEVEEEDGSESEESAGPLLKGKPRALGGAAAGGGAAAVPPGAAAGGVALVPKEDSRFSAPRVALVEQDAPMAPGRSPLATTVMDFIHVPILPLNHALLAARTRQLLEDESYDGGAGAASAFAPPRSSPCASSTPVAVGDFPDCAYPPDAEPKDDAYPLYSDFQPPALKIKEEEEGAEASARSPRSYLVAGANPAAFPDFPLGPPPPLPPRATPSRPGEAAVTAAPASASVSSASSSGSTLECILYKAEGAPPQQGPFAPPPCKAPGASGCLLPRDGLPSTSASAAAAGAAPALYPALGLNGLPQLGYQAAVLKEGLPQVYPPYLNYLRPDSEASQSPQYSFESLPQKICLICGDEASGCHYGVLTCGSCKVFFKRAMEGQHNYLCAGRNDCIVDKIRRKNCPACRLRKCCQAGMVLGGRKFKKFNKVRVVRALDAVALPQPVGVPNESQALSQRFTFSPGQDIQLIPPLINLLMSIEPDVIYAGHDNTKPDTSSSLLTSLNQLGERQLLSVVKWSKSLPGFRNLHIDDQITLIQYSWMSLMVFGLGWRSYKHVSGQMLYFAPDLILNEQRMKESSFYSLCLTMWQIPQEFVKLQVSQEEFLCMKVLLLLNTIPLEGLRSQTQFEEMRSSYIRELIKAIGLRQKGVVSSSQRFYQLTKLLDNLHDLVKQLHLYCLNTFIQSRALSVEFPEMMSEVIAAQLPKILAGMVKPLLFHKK
Acetylcholinesterase (Homo sapiens), sequence (P22303 whole entry, looked up): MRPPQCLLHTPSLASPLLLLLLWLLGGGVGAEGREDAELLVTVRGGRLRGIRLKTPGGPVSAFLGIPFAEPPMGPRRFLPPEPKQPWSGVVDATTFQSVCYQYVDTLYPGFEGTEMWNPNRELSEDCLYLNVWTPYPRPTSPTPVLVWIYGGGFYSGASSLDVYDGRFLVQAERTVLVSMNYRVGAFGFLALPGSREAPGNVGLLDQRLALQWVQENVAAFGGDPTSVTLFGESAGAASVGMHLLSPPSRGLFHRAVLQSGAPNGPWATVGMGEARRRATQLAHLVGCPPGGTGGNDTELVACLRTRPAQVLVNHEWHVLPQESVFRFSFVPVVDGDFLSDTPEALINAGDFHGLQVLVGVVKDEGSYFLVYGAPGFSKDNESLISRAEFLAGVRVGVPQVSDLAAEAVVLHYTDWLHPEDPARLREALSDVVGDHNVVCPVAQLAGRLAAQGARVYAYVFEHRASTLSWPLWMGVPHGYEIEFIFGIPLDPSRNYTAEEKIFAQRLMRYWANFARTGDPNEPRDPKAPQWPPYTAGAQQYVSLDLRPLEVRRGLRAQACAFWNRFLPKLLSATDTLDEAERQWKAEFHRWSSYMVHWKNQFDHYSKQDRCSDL
Thyrotropin-releasing hormone receptor (Homo sapiens), sequence (P34981 whole entry, looked up): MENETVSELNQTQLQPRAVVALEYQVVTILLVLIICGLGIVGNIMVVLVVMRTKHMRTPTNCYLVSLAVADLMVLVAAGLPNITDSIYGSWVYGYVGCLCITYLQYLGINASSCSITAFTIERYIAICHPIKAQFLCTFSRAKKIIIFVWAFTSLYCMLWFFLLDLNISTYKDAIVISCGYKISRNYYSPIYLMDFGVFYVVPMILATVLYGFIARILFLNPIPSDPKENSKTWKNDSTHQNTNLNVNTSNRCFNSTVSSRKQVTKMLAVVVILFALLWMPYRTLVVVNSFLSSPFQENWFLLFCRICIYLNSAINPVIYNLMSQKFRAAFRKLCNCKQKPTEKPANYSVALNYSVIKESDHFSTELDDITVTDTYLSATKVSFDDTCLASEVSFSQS
Nuclear receptor subfamily 1 group I member 2 (Rattus norvegicus), sequence (Q9R1A7 whole entry, looked up): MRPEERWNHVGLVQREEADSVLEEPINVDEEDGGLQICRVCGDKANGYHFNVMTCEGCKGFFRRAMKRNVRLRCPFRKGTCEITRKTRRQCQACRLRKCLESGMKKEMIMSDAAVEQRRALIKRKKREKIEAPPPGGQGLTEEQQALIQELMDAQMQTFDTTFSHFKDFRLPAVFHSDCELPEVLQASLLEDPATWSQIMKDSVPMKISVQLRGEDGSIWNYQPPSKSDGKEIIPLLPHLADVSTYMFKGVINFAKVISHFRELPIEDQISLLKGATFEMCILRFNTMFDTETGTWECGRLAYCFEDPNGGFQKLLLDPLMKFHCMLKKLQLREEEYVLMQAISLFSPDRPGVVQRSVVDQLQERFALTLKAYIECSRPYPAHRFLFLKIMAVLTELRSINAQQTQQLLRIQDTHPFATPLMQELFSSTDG

CCN(CC)CCc1c[nH]c2ccccc12
active: Potency [2] 90.4 µM
inactive: Potency [1] | Potency [3] | Potency [4] | outcome [5] | Potency [6] | Potency [7] | Potency [8] | Potency [9] | Potency [10] | Potency [11] | Potency [12] | Potency [13]

O.O.O.O.O.O.O.O=S(=O)([O-])[O-].[Co+2]
inactive: Potency [3] | Potency [4] | outcome [5] | Potency [14] | Potency [8] | Potency [9] | Potency [10]

c1ccc(Nc2ccc(Nc3ccccc3)cc2)cc1
inactive: Potency [1] | Potency [3] | Potency [4] | outcome [5] | Potency [6] | Potency [7] | Potency [8] | Potency [10] | Potency [11] | Potency [13]
active: Potency [9] 48.4 µM | Potency [12] 24.2 µM

CCCCCCCc1ccc(O)cc1
active: Potency [12] 61.1 µM
inactive: Potency [1] | Potency [2] | Potency [3] | outcome [5] | Potency [6] | Potency [7] | Potency [10] | Potency [13]

Nc1ccc(Cl)cc1C(=O)c1ccccc1F
active: Potency [12] 29.8 µM
inactive: Potency [1] | Potency [2] | Potency [15] | Potency [3] | Potency [4] | outcome [5] | Potency [7] | Potency [10] | Potency [13]

CNC(C)(C)Cc1ccccc1
inactive: Potency [1] | Potency [2] | Potency [15] | Potency [3] | Potency [4] | outcome [5] | Potency [14] | Potency [9] | Potency [10] | Potency [11] | Potency [12] | max activation [16] -0.549% | Potency [17] | Potency [18] | Potency [13]

CCC[CH2][Sn]([CH2]CCC)([O]C(C)=O)[O]C(C)=O
inactive: Potency [3] | Potency [4] | Potency [8] | Potency [10] | Potency [13]
active: Potency [19] 0.195 µM | Potency [15] 0.978 µM | Potency [14] 27.6 µM | Potency [11] 49 µM | Potency [12] 7.77 µM

CN1CCc2cc(Cl)c(O)cc2[C@H]2c3ccccc3CC[C@@H]21
active: Potency [17] 2.24 µM | Potency [18] 2.24 µM
inactive: Potency [1] | Potency [2] | Potency [3] | Potency [4] | outcome [5] | Potency [8] | Potency [10] | Potency [12] | max activation [16] 0.833%

COP(=S)(OC)Oc1nc(Cl)c(Cl)cc1Cl
inactive: Potency [20] | Potency [3] | Potency [4] | outcome [5] | Potency [7] | Potency [8] | Potency [10] | Potency [12] | Potency [13]

N#Cc1c[nH]cc1-c1cccc2c1OC(F)(F)O2
active: Potency [9] 48.6 µM | Potency [12] 27.3 µM
inactive: Potency [2] | Potency [3] | outcome [5] | Potency [7] | Potency [13]

CC(C)N(C(=O)CCl)c1ccccc1
inactive: Potency [1] | Potency [15] | Potency [4] | outcome [5] | Potency [6] | Potency [7] | Potency [8]
48.6 µM (active) and inactive: Potency [12]
active: Potency [2] 61.1 µM and 48.6 µM | Potency [14] 27.3 µM | Potency [9] 24.3 µM and 27.3 µM | Potency [11] 54.5 µM | Potency [13] 63.3 µM

CC(C)=CCN1CC[C@@]2(C)c3cc(O)ccc3C[C@@H]1[C@@H]2C
active: Potency [14] 17 µM | Potency [13] 31.2 µM
inactive: Potency [1] | Potency [19] | Potency [2] | Potency [15] | Potency [3] | Potency [4] | outcome [5] | Potency [6] | Potency [7] | Potency [8] | Potency [9] | Potency [10] | Potency [11] | Potency [12]

ClC1=C(Cl)[C@]2(Cl)[C@@H]3[C@H]4C[C@H]([C@@H]5O[C@H]45)[C@@H]3[C@@]1(Cl)C2(Cl)Cl
active: Potency [12] 5.44 µM | Potency [18] 25.1 µM
inactive: Potency [1] | Potency [3] | Potency [4] | outcome [5] | Potency [6] | Potency [7] | Potency [8] | Potency [17] | Potency [13]

O=C1C(Cl)=C(Cl)C(=O)C(Cl)=C1Cl
active: Potency [9] 24.2 µM and 24.3 µM | Potency [11] 54.3 µM | Potency [12] 60.9 µM and 61.1 µM
inactive: Potency [1] | Potency [19] | Potency [2] | Potency [15] | Potency [4] | Potency [6] | Potency [7] | Potency [8] | Potency [10]

CCCCCCC[CH2][Sn]([Cl])([Cl])[CH2]CCCCCCC
active: Potency [9] 54.4 µM | Potency [10] 68.5 µM
inactive: Potency [20] | Potency [3] | Potency [4] | outcome [5] | Potency [6] | Potency [7] | Potency [11] | Potency [13]
